# Screening results as filed in PubChem BioAssay.
# Only some compounds are listed: those with a hit (about 1.2% of all), similar ones and a draw of the others.
# N-glyco inh: N-linked glycosylation inhibition. 0.23% of 360,000 active. reporter increase, % at 12.5 µM. D54 ERlucT glycosylation luciferase reporter, 24 h; percent of 100 nM tunicamycin response;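 active means mean luciferase reporter signal, scaled so untreated is 0 and the glycosylation-blocking control 100, at or above a set limit in every replicate; inconclusive means mean reaches the limit but not every replicate does; inactive means mean below the limit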;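 further: luciferase carries N-glycosylation sites so blocking glycosylation raises the light; 0% = median of neutral control wells and 100% = median of 100 nM tunicamycin wells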
# RAD54 inh: blocks human RAD54 Holliday junction branch migration | 0.14% of 360,000 active | inhibition, % at 10.4 µM | FAM/BHQ fluorescence | Q92698 | AID 602329;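 active means mean normalized replicate activity at least 40 and at least half of replicates scoring 40 or more; inconclusive means only one of the two criteria met; inactive means mean below 40 and under half of replicates reaching 40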;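 further: 0% = median of neutral control wells and 100% = median of positive control wells; inhibitors cause a drop in the FAM fluorescence signal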
# Target sequence (Q92698 whole entry, looked up): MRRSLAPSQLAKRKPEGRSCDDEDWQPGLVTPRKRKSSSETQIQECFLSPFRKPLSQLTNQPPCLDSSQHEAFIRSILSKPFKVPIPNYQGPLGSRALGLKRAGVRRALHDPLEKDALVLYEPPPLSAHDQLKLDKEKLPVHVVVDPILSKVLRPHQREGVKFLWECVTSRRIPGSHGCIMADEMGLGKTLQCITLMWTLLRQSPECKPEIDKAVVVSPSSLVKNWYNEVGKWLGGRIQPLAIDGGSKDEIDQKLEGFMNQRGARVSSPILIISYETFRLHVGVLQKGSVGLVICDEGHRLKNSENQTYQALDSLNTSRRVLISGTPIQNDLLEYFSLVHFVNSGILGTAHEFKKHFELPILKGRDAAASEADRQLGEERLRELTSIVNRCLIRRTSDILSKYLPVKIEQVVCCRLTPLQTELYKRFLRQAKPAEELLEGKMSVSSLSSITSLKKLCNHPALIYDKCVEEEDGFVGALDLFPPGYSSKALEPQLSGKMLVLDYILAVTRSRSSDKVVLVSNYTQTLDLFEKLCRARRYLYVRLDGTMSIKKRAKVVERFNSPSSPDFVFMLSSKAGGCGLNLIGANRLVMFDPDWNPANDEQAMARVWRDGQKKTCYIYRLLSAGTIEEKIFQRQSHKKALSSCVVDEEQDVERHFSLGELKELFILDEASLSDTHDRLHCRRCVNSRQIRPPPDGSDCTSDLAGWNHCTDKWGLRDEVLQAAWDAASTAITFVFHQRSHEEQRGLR
# RAD52 inh: blocks human RAD52 DNA annealing; P43351; 0.46% of 360,000 active; recombinant RAD52 DNA annealing, FRET fluorescence; AID 651710; inhibition, % at 18.7 µM;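 active means every replicate showing at least 50% inhibition; inconclusive means mean inhibition at least 50% but not in every replicate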
# AF4-AF9 inh: MLL-AF4/AF9 protein interaction inhibition; inhibition, % at 10 µM; 0.47% of 350,000 active; AID 651704; AlphaScreen, biotin-AF4 peptide binding to FLAG-AF9; P42568;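 active means every replicate reaching a set inhibition limit, whatever the replicate mean, cut at about 25% in these data; inconclusive means mean inhibition reaches that limit but some replicates miss it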;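 further: 0% = plate neutral control median and 100% = total signal loss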
# Casp6 inh: blocks human caspase-6 cleavage activity; P55212; purified caspase-6, Z-VEID-R110 cleavage fluorescence; inhibition, % at 12.5 µM; 0.53% of 350,000 active; AID 686996;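 active means mean inhibition across replicates at least about 35%, with every replicate also reaching that limit, limit read from the data; inconclusive means only one of the two criteria met; inactive means neither criterion met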;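 further: 0% = median of neutral control wells and 100% = no fluorescence left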
# * = called active by the depositor; ? = inconclusive; · = no result shown; ! = not active in a repeat.
SMILES,N-glyco inh,RAD54 inh,RAD52 inh,AF4-AF9 inh,Casp6 inh
COc1ccc(-c2cn(-c3ccccc3)nc2CO)cc1,0,-12,-8,-5,14
O=C(/C=C/c1ccco1)Nc1sc2c(c1C(=O)O)CCC2,4,·,-19,2,61*
CCCCCn1c(=N)n(CC(O)COc2ccccc2OC)c2ccccc21 (centres undefined),1,3,12,50*!,2
COC(=O)c1c(NC(=O)/C=C/C(=O)O)sc(C)c1-c1ccc(C)cc1,0,2,-12,-1,6
Cc1ccccc1NC(=O)C(C)OC(=O)C1CC(=O)N(Cc2ccco2)C1 (centres undefined),2,-5,-12,-2,55*
COc1ccc(CN(C)C[C@@H]2Oc3ccc(NS(=O)(=O)c4c(C)noc4C)cc3CC(=O)N([C@@H](C)CO)C[C@H]2C)cc1,·,·,5,3,-1
COc1ccc2c3c([nH]c2c1)[C@H](CO)N(C(=O)c1ccncc1)CC31CCN(C(=O)NC(C)C)CC1,·,·,13,-17,1
Cc1ccc(NC(=S)NC(=O)/C=C/c2ccco2)c(O)c1,-1,-11,-41,0,43*
COc1cc(/C=N/NS(=O)(=O)c2ccc(C)c([N+](=O)[O-])c2)cc([N+](=O)[O-])c1O,2,-8,-28,-21,3
O=S(=O)(N[C@H]1CC[C@H](CCn2cc(-c3cccc(F)c3)nn2)O[C@H]1CO)c1ccc(Cl)cc1,·,1,-13,-1,-1
CC(=O)Nc1ccc(S(=O)(=O)/N=C2/NC(=O)/C(=C\c3ccco3)S2)cc1,2,·,-58,-3,65*
C[C@@H]1CN([C@H](C)CO)C(=O)Cc2cc(NC(=O)Nc3ccc(F)cc3)ccc2O[C@H]1CN(C)C(=O)Nc1ccc(C(F)(F)F)cc1,·,0,·,·,·
O=C(O)COc1ccccc1/C=N/NC(=O)CSc1nnc(SCc2cccc3ccccc23)s1,2,·,-19,-4,37*
CCOC(=O)c1c(C)[nH]c(-c2csc(N)n2)c1C,27*,·,-25,15,-4
C[C@H](CO)N1C[C@H](C)[C@H](CN(C)C(=O)CCCN(C)C)OCCCC[C@H](C)Oc2ccc(NC(=O)c3ccccc3)cc2C1=O,·,-5,16,0,1
O=C(COc1ccc(S(=O)(=O)NC2CCCCC2)cc1Cl)NCc1ccc2c(c1)OCO2,-3,-3,-14,0,40*
COc1ccc(C(=O)C(C)OC(=O)c2nc3nccc(C)n3n2)cc1 (centres undefined),-1,5,-12,-1,91*
Oc1c(C(c2ccccn2)N2CCC(Cc3ccccc3)CC2)cc(Cl)c2cccnc12 (centres undefined),·,·,-5,45*,5
O=C(C1CC1)N1C[C@@H]2N[C@H](C1)C2c1ccc(/C=C/c2ccccc2)cc1 (some centres undefined),·,·,51*!,10,·
CN1CCN(C2Cc3cc(F)ccc3Sc3ccc(Cl)cc32)CC1 (centres undefined),1,16,39,12,1
CCN(CC)c1ccc(/C=N/N2CCN(c3ccccc3OC)CC2)cc1,3,-7,-90,30*,-1
COc1cccc(-c2ccc(C3[C@@H]4CN(C(=O)Cc5ccccc5)C[C@H]3N4)cc2)c1 (some centres undefined),·,·,·,-3,·
C[C@@H]1CN([C@H](C)CO)C(=O)c2cc(C#Cc3ccccc3F)cnc2O[C@@H]1CN(C)C(=O)C1CCCCC1,·,-5,16,2,-1
O=C(Nc1ccc2oc(-c3cccnc3)nc2c1)c1ccc(Br)o1,-2,1,·,·,·
CO[C@H]1CN(C)C(=O)c2ccc(NC(=O)Nc3cc(Cl)cc(Cl)c3)cc2OC[C@H](C)NC[C@H]1C,·,5,54*,18,-1
SMILES,N-glyco inh,RAD54 inh,RAD52 inh,AF4-AF9 inh,Casp6 inh
CCCC#Cc1ccc2c(c1)[C@@H]1[C@@H](CCN1S(=O)(=O)c1ccccc1)[C@@H](CO)N2C,·,3,·,2,·
C[C@@H]1CN([C@@H](C)CO)C(=O)c2cc(NC(=O)Nc3ccccc3)ccc2O[C@@H](C)CCCCO[C@H]1CN(C)S(=O)(=O)c1ccc(F)cc1,·,·,-21,-3,-3
CC(=O)c1ccc(NC(=O)C[n+]2ccc(N(C)C)cc2)cc1,1,1,3,-5,-31
C[C@H](CO)N1C[C@H](C)[C@H](CN(C)Cc2ccc(-c3ccccc3)cc2)Oc2ccc(N(C)C)cc2CC1=O,·,-9,-8,29*,-1
CC(C)NC(=O)N(C)C[C@@H]1Oc2ccc(NC(=O)Cc3cn(C)c4ccccc34)cc2C(=O)N([C@H](C)CO)C[C@H]1C,·,8,13,0,1
COc1cccc(NC(=S)NC(=O)/C=C/c2ccco2)c1,6,-17,-17,4,9
Cc1ccc(S(=O)(=O)N2[C@@H]3CNC[C@H]2C3c2ccc(-c3cccc(C#N)c3)cc2)cc1 (some centres undefined),·,·,53*!,-1,1
COc1cccc(-c2ccc([C@H]3[C@@H](CO)N4CCCCN(CC5CCOCC5)C[C@@H]34)cc2)c1,·,-1,56*,2,2
Cc1ccc(S(=O)(=O)N(C)C[C@@H]2OCCCC[C@H](C)Oc3ccc(NC(=O)Nc4ccc(F)cc4)cc3C(=O)N([C@@H](C)CO)C[C@H]2C)cc1,·,0,-24,-2,2
CCOC(=O)C(C)(C)Sc1ncnc2nc[nH]c12,0,-2,·,·,·
CC(C)NC(=O)Nc1ccc2c(c1)C(=O)N([C@@H](C)CO)C[C@@H](C)[C@@H](CN(C)C(=O)Nc1cccc3ccccc13)O2,·,0,-6,-2,46*
NCCCNCCCCNCCCN,-1,4,111*,?,-250
COc1ccc(-c2cc(-c3ccc(O)cc3)nc(N)c2C#N)cc1OC,27*,1,-36,-1,4
C[C@@H]1CN([C@@H](C)CO)S(=O)(=O)c2ccc(-c3ccccc3F)cc2O[C@H]1CN(C)C,·,1,-8,-1,3
O=C(N[C@H]1CC[C@@H](CCn2cc(C3(O)CCCC3)nn2)O[C@@H]1CO)c1ccccc1F,·,-1,-9,0,0
C=CC[n+]1c(-c2ccc(Cl)cc2Cl)csc1Nc1ccc(NC(C)=O)cc1,-11,·,-16,44*,5
CN(C)CC(=O)Nc1ccc2c(c1)[C@@H]1C[C@@H](CC(=O)N3CCOCC3)O[C@H](CO)[C@@H]1O2,·,-20,·,·,·
COc1cc(CNC(C)c2ccccc2)c(Br)cc1OCC(N)=O (centres undefined),1,-1,-3,-1,80*
COc1cccc(NC(=O)N[C@@H]2C=C[C@@H](CC(=O)N3CCOCC3)O[C@@H]2CO)c1,·,·,9,-6,2
CCCC#Cc1ccc([C@H]2[C@@H](CO)N3CCCCN(CC4CC4)C[C@H]23)cc1,·,4,53*,16,0
